In all, about 300,000 compounds went through this assay and about 3,200 (1.1%) were called active. The full list was thinned out, with actives kept by preference. A number with no mark means an inactive call. Cut-off read from the data, not from the text of the source: active = inhibition above about 75%; inconclusive = no clear call, values can overlap the other calls; inactive = below that; tested in HMLE shEcad cells.

As a reminder, the inhibition is the change of the read-out against control, counted positive when it falls.

This test can be described thus: growth suppression of cancer stem-like cells – cell-based, luminescence, primary screen (AID 2717). The note with it: cancer stem cell-like cells viability, at 7.5 µM, active compounds read high.
For `COc1ccc(C2=NN(c3nc4ccccc4s3)C(=O)C2)cc1`, the inhibition was 81.2% (active).
The same measure for `CC(=O)c1cccc(OCC(=O)OCC(=O)Nc2cc(S(=O)(=O)N3CCCCC3)ccc2C)c1`: 2.55%.
For `Cc1ccc(C)c(NC(=O)COC(=O)c2nn(C)c(=O)c3ccccc23)c1`, the inhibition was -4.9%.
With `COc1cc(S(=O)(=O)N2CCN(C(=O)C3CC3)CC2)ccc1NC(C)=O`, the inhibition is 1.76%.
The same measure for `CCCCn1c(CCCNC(=O)CC)nc2ccccc21`: -2.03%; for `Cc1ccc2c(c1)c1ncn(Cc3ccc(F)cc3)c(=O)c1n2C`: 21.8%.
With `NC(=O)NC(=O)CSc1nc2cc([N+](=O)[O-])ccc2n1-c1cccc(C(F)(F)F)c1`, the inhibition is 84.3% (active).
In the case of `Cc1cccc(-n2ncc(Cl)c(Cl)c2=O)c1`, the inhibition is 138% (active).
With `COc1cc(/C=N/O)cc(Br)c1OCc1cccc(Cl)c1`, the inhibition was 80.5% (active).
As to `Cc1ccc(C(=O)Nc2ccc3c(c2)OCCO3)cc1S(=O)(=O)N1CCOCC1`, the inhibition is -3.87%.
Next, `O=C(NC(Nc1nc2ccc([N+](=O)[O-])cc2s1)(C(F)(F)F)C(F)(F)F)c1ccccc1`: 98.4% (active); `COc1ccc(NS(=O)(=O)c2ccc(NC(=S)NC(=O)/C=C/c3ccc(C)cc3)cc2)nn1`: 9.35%.
Next, `O=C(COC(=O)c1ccc([N+](=O)[O-])o1)NC12CC3CC(CC(C3)C1)C2`: -15.4%; `COc1ccc(-c2n[nH]c(C)c2-c2ccccc2OC)c(O)c1`: 2.11%; `COc1ccc(Nc2ncnc3sc(-c4ccccc4)cc23)c(OC)c1`: 38.3%.
Turning to `COc1cc(NC(=O)COC(=O)c2ccc([N+](=O)[O-])s2)cc(OC)c1OC`, the inhibition was -12.6%.
On to `Cn1cncc1C#Cc1c(-c2ccsc2)sc2ccccc12`, for which the inhibition is 107% (active).
Next, `O=c1c(-c2cccc(Cl)c2)c[nH]n1-c1ccccc1`: 6.17%.
`CCCCNc1nc2c(c(=O)n(C)c(=O)n2C)n1Cc1cccc(OC)c1`: the inhibition was -3.15%.
The same measure for `O=C(OCC(=O)N1CCCCCC1)c1ccc(Cl)nc1`: 15.6%; for `O=C(O)/C=C/c1cn(Cc2ccccc2)nc1-c1cccs1`: -3.63%.
With `Cc1ccnc(SCC(=O)Nc2cccc(S(=O)(=O)N3CCOCC3)c2)n1`, the inhibition is -13%.
Next, `O=c1[nH]n(-c2ccc([N+](=O)[O-])cc2)c(=O)c2ccccc12`: -17.2%; `CC(OC(=O)c1cc2ccccc2[nH]1)C(=O)N(C)c1ccccc1` (stereo unspecified): -15.8%.
The same measure for `COc1ccccc1-c1nnc(-c2ccc(F)cc2)o1`: 4.47%; for `S=C(Nc1cccc(Cl)c1)Nc1ccc2c(c1)OCCO2`: 4.65%; for `COc1ccc(/C=C/C(=O)Nc2ccc(C34CC5CC(CC(O)(C5)C3)C4)cc2)cc1OC`: 91% (active).
The same measure for `O=C(OCC(=O)N1CCN(C(=O)c2ccco2)CC1)c1c(Cl)cccc1Cl`: -3.78%.
For the compound `COc1ccc(-c2c(-c3cc(OC)cc(OC)c3)n(C)c3ccc(-c4ccn[nH]4)cc23)cc1`, the inhibition is 109% (active).
As to `O=C(Nc1ccccc1Cl)/C(Cl)=C(\Cl)S(=O)c1ccccc1` (stereo unspecified), the inhibition was 145% (active).
The same measure for `CCC(=O)NC(Nc1nc2ccc(C)cc2s1)(C(=O)OC)C(F)(F)F` (stereo unspecified): 6%.
The same measure for `O=C(Nc1cc(S(=O)(=O)Nc2ccc(Cl)cc2)ccc1O)c1ccc(F)cc1F`: 18.9%; for `COc1ccc(/C=C/C(=O)c2ccc(NS(=O)(=O)c3ccc(C)cc3)cc2)cc1O`: 99.8% (active).
In the case of `O=C(O)c1ccc(Cn2c(=S)[nH]c3cc(Cl)ccc3c2=O)cc1`, the inhibition is -3.92%.
The same measure for `Nc1nonc1-n1nnc(C(=O)N/N=C/c2cc(Br)ccc2O)c1CSC1=NCCS1`: 108% (active); for `O=C1CC(c2ccccc2)=NN1c1ccc([N+](=O)[O-])cc1`: 101% (active).
In the case of `CNC(=S)N/N=C/c1cn(Cc2ccc(C)cc2)c2ccccc12`, the inhibition is 109% (active).
The same measure for `Cc1cc(C)c[n+](-c2nc3ccccc3nc2[N-]S(=O)(=O)c2cccs2)c1`: -12.3%; for `Cc1cccc(N(CC(=O)N=Nc2c(O)[nH]c3ccccc23)S(C)(=O)=O)c1C`: -17.4%.
With `CCCCCCC(=O)Nc1nc(C)c(-c2csc(Nc3cc(Cl)ccc3OC)n2)s1`, the inhibition was 5.64%.
Next, `CC(C)C(NC(=O)c1c(F)cccc1F)C(=O)NNC(=O)c1ccccc1` (stereo unspecified): -4.36%.
The same measure for `COC(=O)c1cc2nc(-c3ccccc3)cc(C(F)(F)F)n2n1`: -6.63%; for `CCC(=O)/C(=C(/O)c1ccccc1)c1nc2ccccc2[nH]1`: -8.67%; for `O=C(N=C1SC2CS(=O)(=O)CC2N1c1ccccc1)c1ccccc1` (stereo unspecified): -9.26%.
The same measure for `O=C(COC(=O)c1cc[n+]([O-])cc1)Nc1ccc(Cl)c(C(F)(F)F)c1`: 13.8%.
Regarding `Cc1cc(C)cc(OCC(=O)OCC(=O)NC2CCCC2)c1`, the inhibition was 7.95%.
The same measure for `Cc1[nH]n(-c2ccccc2)c(=O)c1/C=N/NC(=O)c1ccoc1C`: 35.2%; for `O=C(/C=C/Sc1ncn[nH]1)c1ccc(Cl)cc1`: 112% (active).
The same measure for `O=C(c1cnccn1)N1CCN(S(=O)(=O)c2cccc(Cl)c2)CC1`: -17.3%; for `CC(=O)Nc1ccc(S(=O)(=O)Nc2ccc(N3CCCCC3)cc2)cc1`: 21.5%; for `Cc1ccc(S(=O)(=O)NCC(=O)NNC(=O)c2ccc(Br)cc2)cc1C`: 1.69%.
The same measure for `CCOC(=O)CCCNC(=O)COC(=O)/C=C/c1ccc2c(c1)OCO2`: -10.5%; for `Cc1ccc(C2CC(=O)NC(SCC(=O)OCc3ccccc3)=C2C#N)o1` (stereo unspecified): 61.5%.
In the case of `COc1cc(OC)c(C(=O)NNC(=O)c2ccccc2-n2cccc2)cc1OC`, the inhibition is 17.7%.
Regarding `CCC1(C)NC(=O)N(CC(=O)N2CCN(c3cccc(Cl)c3)CC2)C1=O` (stereo unspecified), the inhibition was 3.29%.
With `CSc1ncccc1C(=O)Nc1cccc(S(=O)(=O)N2CCOCC2)c1`, the inhibition was -12.8%.
The same measure for `O=C(Oc1ccc(-c2nc(-c3ccccn3)no2)cc1)c1ccccc1`: 129% (active).
The same measure for `Cc1cc(N2CCCC2)ccc1NC(=O)COc1ccc(Cl)cc1`: -10.1%.
Next, `N#CCSc1nc2ccc(N3CCOCC3)cc2c(=O)n1CCc1ccccc1`: 77.9% (active); `COc1cccc(NC(=O)CSc2nnc(C3CCCCC3)n2N)c1`: -6.52%; `CC(C)c1ccc(NC(=S)NNc2ccc(Cl)c(C(=O)O)c2)cc1`: -18.1%.
As for `CCOC(=O)N1CCN(C(c2cccnc2)c2ccc3cccnc3c2O)CC1` (stereo unspecified), the inhibition was 30.6%.
The same measure for `CC(C)c1ccccc1OCC(O)CN(CC(O)COc1cccc2ccccc12)C(C)C` (stereo unspecified): 102% (active); for `COc1cccc(CC(=O)OCC(=O)NCc2ccc3c(c2)OCO3)c1`: -4.31%; for `O=C(COC(=O)C1CCCO1)Nc1nc(-c2ccc(F)cc2)cs1` (stereo unspecified): -5.39%.
Take `CCN1C(=O)/C(=C\N2CCOCC2)SC1=S`: the inhibition is -22.1%.
The same measure for `O=C(Oc1ccc(Br)cc1)c1cccnc1`: 4.5%.
For the compound `COc1ccc(N2CCN(C(CNS(=O)(=O)c3ccc(C)cc3)c3ccccc3)CC2)cc1` (stereo unspecified), the inhibition is 20.2%.
Next, `CC1CCCCC1NC(=O)COc1ccc(C#N)cc1` (stereo unspecified): -1.85%; `Cc1ccc2c(c1)c1ncn(CCC3=CCCCC3)c(=O)c1n2C`: 79.2% (active).
Take `O=C(CSc1ncn[nH]1)N/N=C/c1ccc(F)cc1`: the inhibition was 8.65%.
Consider `Cc1cc(C)cc(NS(=O)(=O)c2ccc(F)cc2)c1`, for which the inhibition is -6.47%.
The same measure for `CC(=O)c1ccc(NC(=O)CSc2nc3ccccc3c(=O)n2CCCN2CCOCC2)cc1`: -2.25%; for `CCc1ccc(NC(=O)COC(=O)c2cccs2)cc1`: -11.1%; for `O=C(COC(=O)c1cccs1)Nc1ccccc1Cl`: -12.7%.
Turning to `COCC(C)n1c(SCC(=O)NC2CCCCC2C)nc2ccccc2c1=O` (stereo unspecified), the inhibition is 4.54%.
The same measure for `Cc1ccc(NC(=S)NC(NC(=O)Cc2cccc3ccccc23)C(Cl)(Cl)Cl)cc1` (stereo unspecified): 192% (active).
As for `CC(=O)c1sc(NC(=O)CCN2C(=O)C3CC=CCC3C2=O)nc1-c1ccccc1` (stereo unspecified), the inhibition is -4.39%.
As for `COc1ccc(C2CC(c3cccs3)=NN2c2ccccc2)cc1` (stereo unspecified), the inhibition was 4.92%.
On to `O=C(CCCO)N/N=C/c1cc(Br)ccc1O`, for which the inhibition is -5.24%.
For `Oc1ccccc1N1CCN(c2ncnc3sc(-c4ccccc4)cc23)CC1`, the inhibition is 80.7% (active).
As for `CNC(=O)C(=O)N/N=C/c1ccccn1`, the inhibition was -9.33%.
Next, `Cc1ccccc1SCC(=O)OCC(=O)N1CC(=O)Nc2ccccc21`: -8.14%; `Cc1noc(C)c1S(=O)(=O)N(C)C[C@H]1Oc2ccc(NC(=O)C3CCCCC3)cc2C(=O)N([C@H](C)CO)C[C@@H]1C`: -25.9%.
Next, `Cc1cccc(C)c1NC(=O)CNC(=O)c1ccc2c(c1)OCCO2`: 14.6%; `COc1ccc(NC(=O)COC(=O)c2ccc(NS(=O)(=O)/C=C/c3ccccc3)cc2)cc1`: -2.32%.
Next, `O=C(OCC(=O)N1CCCCCC1)c1ccc(Br)c(S(=O)(=O)N2CCOCC2)c1`: -10.2%.
Turning to `CN1C(=O)/C(=C/c2ccc(C(=O)NC3CCCC3)cc2)Oc2ccccc21`, the inhibition is 2.95%.
In the case of `COc1cccc(-c2ccc3c(c2)S(=O)(=O)c2cccc(C(=O)O)c2C3=O)c1OC`, the inhibition is 7.27%.
Next, `NC(=O)CC(NC(=O)Cc1ccc(Br)cc1)c1ccc(NC2CC3CCC2C3)c([N+](=O)[O-])c1` (stereo unspecified): 85% (active); `COc1ccc(S(=O)(=O)N2CCN(C(C)C(=O)Nc3ccc(C(C)C)cc3)CC2)cc1` (stereo unspecified): -10.6%.

The values are drawn from PubChem BioAssay AID2717 (Broad Institute, 2010).
